From PubChem BioAssay (NCATS)
Inconclusive results are not listed. The source made the active and inactive calls. Calls follow the shape of the dose curve; as a rule, active = well fitted curve in the direction sought with a large enough effect; inconclusive = small, poorly fitted or top-dose-only effect, or another doubt; inactive = no such curve, though single readings can be large; an effect the other way counts as inactive or inconclusive.

Legend:
[1] = target: Rap guanine nucleotide exchange factor 3 (Homo sapiens) (UniProt O95398); assay: Confirmatory qHTS for antagonist of cAMP-regulated guanine nucleotide exchange factor 3 (EPAC1) (AID 1645880); also: nearly all actives have a fitted effect of over 55% in size; also: potency is read from the fitted curve at half-maximal effect
Outline: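 Nucleotide exchange uses 100 nM EPAC1, 250 nM RAP1B-BODIPY-GDP and 50 uM GDP, with compounds in a concentration-titration series. After 5 min at room temperature, fluorescence (480 nm ex/540 nm em) is read every 5 min for 30 min. Data are normalized to control ATA and DMSO.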

[2] = target: Rap guanine nucleotide exchange factor 3 (Homo sapiens) (UniProt O95398); assay: Confirmatory qHTS for agonist of cAMP-regulated guanine nucleotide exchange factor 3 (EPAC1) (AID 1645881);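 also: EPAC1 catalysed release of BODIPY-GDP from Rap1B seen as fluorescence loss; 100% = effect of cAMP agonist control; nearly all actives have a fitted effect of over 75% in size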
[3] = target: Rap guanine nucleotide exchange factor 4 (Homo sapiens) (UniProt Q8WZA2); assay: Confirmatory qHTS for agonist of cAMP-regulated guanine nucleotide exchange factor 4 (EPAC2) (AID 1645884);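 also: nucleotide exchange releases bodipy-GDP from Rap1 and this lowers its fluorescence; % is scaled to controls: 0 for no effect and ±100 for the full control effect; nearly all actives have a fitted effect of over 65% in size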
[4] = target: Rap guanine nucleotide exchange factor 4 (Homo sapiens) (UniProt Q8WZA2); assay: Confirmatory qHTS for antagonist of cAMP-regulated guanine nucleotide exchange factor 4 (EPAC2) (AID 1645885); also: nearly all actives have a fitted effect of over 25% in size; also: potency is read from the fitted curve at half-maximal effect; as to activity change, negative = inhibition: % is scaled to controls: 0 for no effect and ±100 for the full control effect
[5] = target: Rap guanine nucleotide exchange factor 3 (Homo sapiens) (UniProt O95398); assay: Counterscreen qHTS for antagonist of cAMP-regulated guanine nucleotide exchange factor 3 (EPAC1) (AID 1645888);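 also: fluorescence loss as bound BODIPY-GDP is released from Rap1B; % of control where 0% means no effect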
Outline: (§1)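 Measured: fluorescence of BODIPY-GDP bound to Rap1B, which falls as exchange proceeds. Conditions include 50 uM competing GDP, 5 and 30 min reads, and a later cAMP challenge for antagonist detection.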

[6] = target: Rap guanine nucleotide exchange factor 3 (Homo sapiens) (UniProt O95398); assay: Counterscreen qHTS for agonist of cAMP-regulated guanine nucleotide exchange factor 3 (EPAC1) (AID 1645889); also: % of control where 0% means no effect; nearly all actives have a fitted effect of over 40% in size
Outline: as §1

Sequence of Rap guanine nucleotide exchange factor 3 (Homo sapiens) (O95398 whole entry, looked up): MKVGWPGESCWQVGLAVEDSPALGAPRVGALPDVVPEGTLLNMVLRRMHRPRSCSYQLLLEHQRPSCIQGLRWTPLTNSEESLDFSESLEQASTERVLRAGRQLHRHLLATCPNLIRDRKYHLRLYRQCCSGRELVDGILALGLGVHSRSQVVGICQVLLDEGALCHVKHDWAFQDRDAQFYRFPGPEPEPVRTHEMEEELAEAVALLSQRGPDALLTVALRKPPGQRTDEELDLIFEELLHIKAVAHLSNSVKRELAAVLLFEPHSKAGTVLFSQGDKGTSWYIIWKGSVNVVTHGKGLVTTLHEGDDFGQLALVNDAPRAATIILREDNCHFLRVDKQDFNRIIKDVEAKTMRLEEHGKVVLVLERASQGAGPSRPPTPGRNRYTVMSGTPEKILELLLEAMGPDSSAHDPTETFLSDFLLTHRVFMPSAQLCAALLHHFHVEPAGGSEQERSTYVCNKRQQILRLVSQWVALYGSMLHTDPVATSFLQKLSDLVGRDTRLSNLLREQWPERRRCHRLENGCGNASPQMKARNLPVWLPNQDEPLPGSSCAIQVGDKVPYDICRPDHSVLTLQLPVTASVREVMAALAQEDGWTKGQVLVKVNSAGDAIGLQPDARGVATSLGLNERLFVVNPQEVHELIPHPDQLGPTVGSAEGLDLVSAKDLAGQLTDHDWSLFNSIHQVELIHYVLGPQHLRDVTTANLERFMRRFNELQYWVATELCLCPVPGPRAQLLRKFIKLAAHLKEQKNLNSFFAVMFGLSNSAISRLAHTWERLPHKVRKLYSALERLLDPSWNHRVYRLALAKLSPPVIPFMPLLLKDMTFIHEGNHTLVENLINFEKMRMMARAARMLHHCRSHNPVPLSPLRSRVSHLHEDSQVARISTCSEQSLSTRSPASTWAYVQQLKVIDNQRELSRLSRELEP
Sequence of Rap guanine nucleotide exchange factor 4 (Homo sapiens) (Q8WZA2 whole entry, looked up): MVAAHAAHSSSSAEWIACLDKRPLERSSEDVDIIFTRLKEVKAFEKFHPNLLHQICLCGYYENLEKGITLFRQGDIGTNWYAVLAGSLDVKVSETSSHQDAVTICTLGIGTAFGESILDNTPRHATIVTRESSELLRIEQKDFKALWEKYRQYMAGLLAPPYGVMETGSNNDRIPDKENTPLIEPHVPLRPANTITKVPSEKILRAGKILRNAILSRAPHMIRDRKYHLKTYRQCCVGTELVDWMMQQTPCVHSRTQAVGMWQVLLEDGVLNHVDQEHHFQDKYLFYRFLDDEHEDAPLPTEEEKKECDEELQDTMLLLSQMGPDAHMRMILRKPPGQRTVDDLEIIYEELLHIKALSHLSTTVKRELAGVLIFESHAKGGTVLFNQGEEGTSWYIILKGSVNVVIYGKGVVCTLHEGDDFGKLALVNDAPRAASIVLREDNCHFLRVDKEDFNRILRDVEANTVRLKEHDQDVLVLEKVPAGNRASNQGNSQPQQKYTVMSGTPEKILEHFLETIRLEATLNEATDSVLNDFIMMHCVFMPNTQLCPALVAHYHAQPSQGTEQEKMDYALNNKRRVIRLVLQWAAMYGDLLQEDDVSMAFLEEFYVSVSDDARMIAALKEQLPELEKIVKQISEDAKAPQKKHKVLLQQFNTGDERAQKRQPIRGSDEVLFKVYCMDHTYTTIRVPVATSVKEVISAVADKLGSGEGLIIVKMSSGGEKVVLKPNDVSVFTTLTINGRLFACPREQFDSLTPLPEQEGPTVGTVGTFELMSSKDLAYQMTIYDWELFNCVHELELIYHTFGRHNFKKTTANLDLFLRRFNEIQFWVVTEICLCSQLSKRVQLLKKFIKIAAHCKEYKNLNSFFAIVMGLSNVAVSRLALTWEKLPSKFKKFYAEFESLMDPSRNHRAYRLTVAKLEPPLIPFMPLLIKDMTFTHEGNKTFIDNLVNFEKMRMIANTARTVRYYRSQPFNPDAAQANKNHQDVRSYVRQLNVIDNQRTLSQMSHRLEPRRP

CSc1ccccc1NC(=O)COc1ccccc1C
inactive: Potency [1] | Potency [2] | activation [3] 11.3% [at 17.1 µM, percent relative to cAMP agonist control] | Potency [4] | activity change, negative = inhibition [5] -1.84% [at 30.8 µM] | activation [6] 4.86% [at 30.8 µM]

COc1cccc(/C=C2\SC(=S)N(NS(=O)(=O)c3ccccc3)C2=O)c1OC
inactive: Potency [2] | Potency [3] | Potency [5] | Potency [6]
active: Potency [1] 33.8 µM | Potency [4] 37.9 µM

C=CCN(CC=C)Cc1cc(=O)oc2ccc3ccccc3c12
inactive: Potency [1] | Potency [2] | activation [3] -1.79% [at 17.1 µM, percent relative to cAMP agonist control] | Potency [4] | activity change, negative = inhibition [5] -12.3% [at 30.8 µM] | activation [6] 4.33% [at 30.8 µM]

COCOCCn1cc(CN2CCS(=O)(=O)N(Cc3ccc(-c4ccc(Cl)cc4)cc3)C(CC(C)C)C2=O)nn1 (stereo not given)
inactive: Potency [1] | Potency [2] | Potency [3] | Potency [4] | Potency [5] | Potency [6]

COc1ccccc1C1SCCN1S(C)(=O)=O (stereo not given)
inactive: Potency [1] | Potency [2] | Potency [3] | Potency [4] | Potency [5] | Potency [6]

CCCNC(=O)C1CCN(S(=O)(=O)c2ccc3[nH]c(=O)ccc3c2)CC1
inactive: Potency [1] | Potency [2] | Potency [3] | Potency [4] | Potency [5] | Potency [6]

Cc1ccc(CNC(=O)c2ccc3c(=O)[nH]c4c(C(=O)NCC5CCCO5)sc(=S)n4c3c2)cc1 (stereo not given)
active: Potency [1] 84.9 µM
inactive: Potency [2] | Potency [3] | Potency [4] | Potency [5] | Potency [6]

CCc1ccc(S(=O)(=O)Nc2cc3c(cc2C)n(C)c(=O)n3C)cc1
inactive: Potency [1] | Potency [2] | activation [3] 6.63% [at 17.1 µM, percent relative to cAMP agonist control] | Potency [4] | activity change, negative = inhibition [5] -10.1% [at 30.8 µM] | activation [6] 18.2% [at 30.8 µM]

Cc1ccccc1S(=O)(=O)N1C(c2ccc(Cl)c(Cl)c2)CC=C(C(=O)O)C1c1cccc(Br)c1 (stereo not given)
inactive: Potency [2] | Potency [3] | Potency [4] | Potency [5] | Potency [6]
active: Potency [1] 75.7 µM

CCCc1cc(=O)oc2c3c(cc(OCC(=O)NCc4ccccn4)c12)OC(C)(C)CC3
inactive: Potency [1] | Potency [2] | Potency [3] | Potency [4] | Potency [5] | Potency [6]

Cc1ccc2[nH]cc(C(c3ccccc3)c3cccs3)c2c1 (stereo not given)
inactive: Potency [1] | Potency [2] | Potency [3] | outcome [4] inactive [at 12.7 µM] | Potency [5] | Potency [6]

O=[N+]([O-])c1cc([N+](=O)[O-])c2oc(-c3ccccc3)c(Br)c2c1O
inactive: Potency [2] | Potency [3] | Potency [5] | Potency [6]
active: Potency [1] 2.69 µM | Potency [4] 3.01 µM

COc1cc(/C=N/NC(=O)c2ccc3c(c2)OCCO3)cc(Br)c1O
active: Potency [1] 42.6 µM
inactive: Potency [2] | Potency [3] | Potency [4] | Potency [5] | Potency [6]

CN1CCN(C(c2ccccc2Cl)c2sc3nc(-c4ccco4)nn3c2O)CC1 (stereo not given)
inactive: Potency [1] | Potency [2] | Potency [3] | outcome [4] inactive [at 12.7 µM] | Potency [5] | Potency [6]

COc1ccc(C(C#N)=Cc2cccc(OC)c2OC)cc1
active: Potency [4] 16.9 µM
inactive: Potency [1] | Potency [2] | Potency [3] | Potency [5] | Potency [6]

CCC(C(=O)NCc1ccc(OC)c(OC)c1)n1nc(C)c2c(C)n(-c3ccc(C)cc3)nc2c1=O (stereo not given)
inactive: Potency [1] | Potency [2] | Potency [3] | outcome [4] inactive [at 12.7 µM] | Potency [5] | Potency [6]

CN(CC(=O)Nc1cccc(F)c1)C(=O)CN1c2cccc3cccc(c23)S1(=O)=O
inactive: Potency [2] | Potency [3] | Potency [4] | Potency [5] | Potency [6]
active: Potency [1] 75.7 µM

COc1cccc(/C=C2\SC(=S)N(C(Cc3ccccc3)C(=O)O)C2=O)c1 (stereo not given)
active: Potency [1] 47.8 µM
inactive: Potency [2] | Potency [3] | Potency [4] | Potency [5] | Potency [6]

CCC(=O)OCCCNc1nc(-c2ccc(Cl)cc2)nc2ccccc12
inactive: Potency [1] | Potency [2] | Potency [3] | Potency [4] | Potency [5] | Potency [6]

Cc1[nH]c2ccccc2c1C(C[N+](=O)[O-])c1cccs1 (stereo not given)
inactive: Potency [1] | Potency [2] | activation [3] 5.2% [at 17.1 µM, percent relative to cAMP agonist control] | Potency [4] | activity change, negative = inhibition [5] -10.6% [at 30.8 µM] | activation [6] 46.2% [at 30.8 µM]
